# Assay results from ChEMBL document CHEMBL3988442, “University of Dundee, Small-Polar-MMV Screening Library” (2021).
# For part of these data: Potency and affinity values are given separately.
# Tests used:
# Parameters in all cases: scale not given: direction of the effect not stated beside the values
# [1] = molecular target: Protein translocase subunit SecA (Escherichia coli (strain K12)) (UniProt P10408); experiment: Assay to Identify E. coli SecA ATPase Inhibitors; assay type: functional; details: 30 µM
# [2] = molecular target: T1, Ubiquitin-activating enzyme e1, putative (Leishmania donovani (strain BPK282A1)) (UniProt E9BSI1); experiment: Leishmania donovani Ubiquitin Activating Enzyme (LdE1); assay type: functional; details: 30 µM
# T1 sequence (whole entry): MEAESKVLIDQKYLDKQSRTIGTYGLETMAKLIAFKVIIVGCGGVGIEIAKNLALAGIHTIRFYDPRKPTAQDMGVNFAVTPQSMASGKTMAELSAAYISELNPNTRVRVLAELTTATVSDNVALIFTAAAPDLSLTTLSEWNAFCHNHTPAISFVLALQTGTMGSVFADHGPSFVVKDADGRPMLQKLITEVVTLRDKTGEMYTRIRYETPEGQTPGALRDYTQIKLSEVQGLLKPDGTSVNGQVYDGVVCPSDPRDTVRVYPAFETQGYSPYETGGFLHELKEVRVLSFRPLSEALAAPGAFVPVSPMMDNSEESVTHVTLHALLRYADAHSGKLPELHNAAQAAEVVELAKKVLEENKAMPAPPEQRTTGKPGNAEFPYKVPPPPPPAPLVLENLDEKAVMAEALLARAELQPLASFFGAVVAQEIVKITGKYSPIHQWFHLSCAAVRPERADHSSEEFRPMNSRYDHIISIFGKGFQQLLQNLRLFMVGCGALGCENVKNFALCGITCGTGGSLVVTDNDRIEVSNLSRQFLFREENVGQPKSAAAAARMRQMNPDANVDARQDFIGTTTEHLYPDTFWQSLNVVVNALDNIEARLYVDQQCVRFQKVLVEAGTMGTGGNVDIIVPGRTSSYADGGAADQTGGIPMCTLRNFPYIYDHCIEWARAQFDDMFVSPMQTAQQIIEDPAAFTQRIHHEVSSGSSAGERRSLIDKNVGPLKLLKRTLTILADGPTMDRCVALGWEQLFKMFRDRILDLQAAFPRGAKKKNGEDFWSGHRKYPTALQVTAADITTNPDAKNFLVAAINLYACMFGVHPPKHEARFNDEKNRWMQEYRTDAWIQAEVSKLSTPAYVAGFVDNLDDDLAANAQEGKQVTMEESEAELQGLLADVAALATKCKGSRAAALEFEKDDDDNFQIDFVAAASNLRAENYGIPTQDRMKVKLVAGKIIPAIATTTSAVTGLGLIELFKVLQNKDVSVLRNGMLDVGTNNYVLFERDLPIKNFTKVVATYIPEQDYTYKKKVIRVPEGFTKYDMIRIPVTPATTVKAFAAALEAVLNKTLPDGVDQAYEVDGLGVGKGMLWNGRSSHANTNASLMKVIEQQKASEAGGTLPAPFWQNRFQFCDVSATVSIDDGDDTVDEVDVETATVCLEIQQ
# [3] = molecular target: T2, Aspartate--tRNA(Asp/Asn) ligase (Mycobacterium tuberculosis (strain ATCC 25618 / H37Rv)) (UniProt P9WFW3); experiment: Assay for Asp RNA synthetase-1 from Mycobacterium tuberculosis; assay type: functional; details: 30 µM; further: in the data most compounds retested in dose-response had high values
# T2 sequence (whole entry): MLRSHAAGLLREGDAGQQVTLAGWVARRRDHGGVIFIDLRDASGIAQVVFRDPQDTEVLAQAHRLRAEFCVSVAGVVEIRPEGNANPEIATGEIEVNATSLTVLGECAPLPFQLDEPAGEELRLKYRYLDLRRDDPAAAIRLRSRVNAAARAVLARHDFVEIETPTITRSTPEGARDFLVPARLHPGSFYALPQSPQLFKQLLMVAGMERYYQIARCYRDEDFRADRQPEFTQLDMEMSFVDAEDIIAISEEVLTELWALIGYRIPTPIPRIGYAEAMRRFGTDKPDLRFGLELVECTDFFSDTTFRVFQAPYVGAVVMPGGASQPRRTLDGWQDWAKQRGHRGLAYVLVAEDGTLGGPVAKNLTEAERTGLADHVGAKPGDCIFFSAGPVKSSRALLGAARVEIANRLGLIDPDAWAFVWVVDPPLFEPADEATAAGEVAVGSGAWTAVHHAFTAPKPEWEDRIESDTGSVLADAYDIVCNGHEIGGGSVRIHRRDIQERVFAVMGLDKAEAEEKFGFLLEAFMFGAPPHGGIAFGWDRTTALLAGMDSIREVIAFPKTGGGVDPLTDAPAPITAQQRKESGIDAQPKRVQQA
# [4] = molecular target: AMP-activated protein kinase, AMPK (Homo sapiens) (UniProt P54646+O43741+P54619+Q9UGJ0+Q9Y478+Q13131+Q9UGI9); experiment: AMP-dependent Kinase enzyme assay. An in vitro enzyme assay that detects ADP turnover that is directly proportional to AMPK activity. This uses naive AMPK that is activated during the assay with MK-8722; assay type: functional; details: 30 µM
# [5] = molecular target: Sialic acid-binding Ig-like lectin 9 (Homo sapiens) (UniProt Q9Y336); experiment: Hs-Siglec9 ALPHAscreen SOP 20170721; details: 10 µM
# Trypanosoma cruzi = experiment: Trypanosoma cruzi phosphomannomutase and mannose-1-phosphate guanylyltransferase assay; assay type: functional; details: 10 µM
# [6] = molecular target: T3, Arginase-2, mitochondrial (Homo sapiens) (UniProt P78540); experiment: in vitro enzyme assay to detect the production of urea directly proportional to the activity of Arginase II; assay type: functional; details: 33.3 µM; further: in the data most compounds retested in dose-response had high values
# T3 sequence (whole entry): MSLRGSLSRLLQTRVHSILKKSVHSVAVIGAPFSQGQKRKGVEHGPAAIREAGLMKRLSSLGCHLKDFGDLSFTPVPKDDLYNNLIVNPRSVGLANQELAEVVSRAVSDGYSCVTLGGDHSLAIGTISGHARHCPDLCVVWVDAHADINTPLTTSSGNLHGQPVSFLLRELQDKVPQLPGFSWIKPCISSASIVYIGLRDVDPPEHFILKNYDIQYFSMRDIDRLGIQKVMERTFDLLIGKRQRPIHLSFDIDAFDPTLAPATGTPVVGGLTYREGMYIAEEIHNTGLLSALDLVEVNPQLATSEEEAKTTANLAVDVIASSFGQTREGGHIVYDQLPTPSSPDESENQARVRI
# [7] = molecular target: T4, Proteasome subunit beta (Trypanosoma cruzi) (UniProt O96673); experiment: Trypanosoma cruzi proteasome chymotrypsin-like activity (TcProtChymo) assay.; further: in the data most compounds retested in dose-response had high values; assay type: functional; details: 9.37 µM
# T4 sequence (whole entry): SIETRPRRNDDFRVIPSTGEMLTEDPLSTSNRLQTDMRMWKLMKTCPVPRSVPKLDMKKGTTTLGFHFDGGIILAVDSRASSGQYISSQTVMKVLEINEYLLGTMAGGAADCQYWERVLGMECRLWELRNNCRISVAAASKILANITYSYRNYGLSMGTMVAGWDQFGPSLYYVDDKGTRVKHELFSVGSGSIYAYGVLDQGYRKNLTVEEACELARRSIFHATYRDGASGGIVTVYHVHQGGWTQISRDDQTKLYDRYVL
# Homo sapiens = species on record: Homo sapiens; experiment: To identify inhibition of the IFN signalling (Jak-Stat) pathway via expression of an eGFP reporter gene under the control of an IFN-stimulated response element (ISRE) containing MxA promoter.; assay type: functional; details: 30 µM
# [8] = molecular target: Shiga toxin 2 (Escherichia coli O157:H7) (UniProt P09385+P09386); experiment: E. coli 0.157:H7 Shiga Toxin SOP - stx2 screening assay; assay type: functional; details: 30 µM
# [9] = molecular target: T5, Tyrosyl-tRNA synthetase, putative (Trypanosoma cruzi (strain CL Brener)) (UniProt Q4DSP6); experiment: Trypanosoma cruzi tyrosyl tRNA synthetase (TcYRS) _High Tyrosine SOP; assay type: functional; details: 30 µM; further: in the data most compounds retested in dose-response had high values
# T5 sequence (whole entry): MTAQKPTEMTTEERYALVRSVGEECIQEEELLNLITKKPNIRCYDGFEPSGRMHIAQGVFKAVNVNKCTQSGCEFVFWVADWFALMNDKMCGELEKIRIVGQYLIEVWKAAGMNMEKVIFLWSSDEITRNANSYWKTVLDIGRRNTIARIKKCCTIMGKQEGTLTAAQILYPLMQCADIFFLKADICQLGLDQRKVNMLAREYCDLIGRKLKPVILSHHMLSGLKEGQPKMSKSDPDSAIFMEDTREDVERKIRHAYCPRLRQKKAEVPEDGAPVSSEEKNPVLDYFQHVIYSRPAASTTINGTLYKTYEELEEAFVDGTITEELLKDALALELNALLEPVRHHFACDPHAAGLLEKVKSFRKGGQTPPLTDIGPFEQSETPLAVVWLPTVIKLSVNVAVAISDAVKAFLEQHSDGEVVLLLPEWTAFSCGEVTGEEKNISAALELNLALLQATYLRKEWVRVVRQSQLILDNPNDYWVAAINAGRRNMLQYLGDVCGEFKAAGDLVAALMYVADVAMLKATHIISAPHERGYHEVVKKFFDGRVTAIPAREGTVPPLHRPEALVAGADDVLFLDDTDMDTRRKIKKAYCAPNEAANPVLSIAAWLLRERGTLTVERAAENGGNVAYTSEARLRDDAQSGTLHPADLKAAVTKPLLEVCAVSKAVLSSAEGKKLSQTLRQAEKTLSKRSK
# [10] = molecular target: T5, Tyrosyl-tRNA synthetase, putative (Trypanosoma cruzi (strain CL Brener)); experiment: Trypanosoma cruzi tyrosyl tRNA synthetase (TcYRS) SOP; assay type: functional; details: 30 µM
# [11] = molecular target: Chromo domain-containing protein 1 (Saccharomyces cerevisiae (strain ATCC 204508 / S288c) (Baker's yeast)) (UniProt P32657); experiment: ScCHD-1 Enzyme Inhibition Assay; assay type: functional; details: 30 µM; further: in the data most compounds retested in dose-response had high values
# Chain of Chromo domain-containing protein 1 (Saccharomyces cerevisiae (strain ATCC 204508 / S288c) (Baker's yeast)) (P32657 whole entry, the tested form may be a part): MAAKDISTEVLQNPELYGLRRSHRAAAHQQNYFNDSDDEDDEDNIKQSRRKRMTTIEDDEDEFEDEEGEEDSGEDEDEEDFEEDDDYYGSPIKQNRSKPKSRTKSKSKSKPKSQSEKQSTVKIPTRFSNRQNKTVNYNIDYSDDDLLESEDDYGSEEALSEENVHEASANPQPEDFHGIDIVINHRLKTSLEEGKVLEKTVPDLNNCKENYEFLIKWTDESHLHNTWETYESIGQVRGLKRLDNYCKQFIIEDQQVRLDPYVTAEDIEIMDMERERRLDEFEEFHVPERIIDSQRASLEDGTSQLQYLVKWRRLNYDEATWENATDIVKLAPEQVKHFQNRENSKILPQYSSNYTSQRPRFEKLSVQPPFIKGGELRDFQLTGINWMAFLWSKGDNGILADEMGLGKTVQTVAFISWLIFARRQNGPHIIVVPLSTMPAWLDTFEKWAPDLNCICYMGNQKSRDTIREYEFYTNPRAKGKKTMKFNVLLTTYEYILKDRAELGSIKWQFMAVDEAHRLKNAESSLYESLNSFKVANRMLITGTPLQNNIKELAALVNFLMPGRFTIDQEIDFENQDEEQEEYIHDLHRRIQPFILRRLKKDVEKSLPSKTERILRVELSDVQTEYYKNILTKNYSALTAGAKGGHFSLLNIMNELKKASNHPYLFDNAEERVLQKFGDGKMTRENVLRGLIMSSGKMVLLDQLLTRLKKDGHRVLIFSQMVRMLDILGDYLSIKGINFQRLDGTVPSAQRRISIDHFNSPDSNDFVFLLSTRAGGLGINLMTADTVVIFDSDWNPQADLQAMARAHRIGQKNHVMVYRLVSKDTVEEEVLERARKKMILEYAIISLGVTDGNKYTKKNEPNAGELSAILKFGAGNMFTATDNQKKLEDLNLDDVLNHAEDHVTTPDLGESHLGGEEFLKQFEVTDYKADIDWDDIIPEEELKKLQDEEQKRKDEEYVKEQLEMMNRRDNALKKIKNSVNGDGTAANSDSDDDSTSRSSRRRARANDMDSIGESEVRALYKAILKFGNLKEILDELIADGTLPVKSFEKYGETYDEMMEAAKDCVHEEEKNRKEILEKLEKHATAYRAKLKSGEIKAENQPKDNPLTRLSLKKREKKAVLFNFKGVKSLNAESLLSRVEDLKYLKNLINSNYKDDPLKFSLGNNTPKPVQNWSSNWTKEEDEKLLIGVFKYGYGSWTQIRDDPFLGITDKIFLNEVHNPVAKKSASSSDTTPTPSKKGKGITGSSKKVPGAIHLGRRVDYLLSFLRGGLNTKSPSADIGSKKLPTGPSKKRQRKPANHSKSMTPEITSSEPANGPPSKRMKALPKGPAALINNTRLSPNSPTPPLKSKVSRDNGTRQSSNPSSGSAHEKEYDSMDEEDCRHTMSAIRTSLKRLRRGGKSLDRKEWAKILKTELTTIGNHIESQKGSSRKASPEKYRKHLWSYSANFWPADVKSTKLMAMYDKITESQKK
# Chain of Sialic acid-binding Ig-like lectin 9 (Homo sapiens) (Q9Y336 whole entry): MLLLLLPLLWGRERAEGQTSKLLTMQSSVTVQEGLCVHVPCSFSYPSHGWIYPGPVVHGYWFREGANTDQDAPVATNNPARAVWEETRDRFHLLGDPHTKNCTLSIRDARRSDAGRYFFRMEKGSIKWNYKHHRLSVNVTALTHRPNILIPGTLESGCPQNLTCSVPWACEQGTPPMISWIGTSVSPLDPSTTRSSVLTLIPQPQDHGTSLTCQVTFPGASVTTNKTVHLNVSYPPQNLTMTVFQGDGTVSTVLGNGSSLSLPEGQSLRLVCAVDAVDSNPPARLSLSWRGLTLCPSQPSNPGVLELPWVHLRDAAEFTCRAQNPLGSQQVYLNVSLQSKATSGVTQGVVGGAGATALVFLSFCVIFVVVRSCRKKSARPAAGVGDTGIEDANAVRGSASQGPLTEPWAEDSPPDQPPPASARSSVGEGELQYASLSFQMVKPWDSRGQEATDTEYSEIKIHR
# Chain of Protein translocase subunit SecA (Escherichia coli (strain K12)) (P10408 whole entry): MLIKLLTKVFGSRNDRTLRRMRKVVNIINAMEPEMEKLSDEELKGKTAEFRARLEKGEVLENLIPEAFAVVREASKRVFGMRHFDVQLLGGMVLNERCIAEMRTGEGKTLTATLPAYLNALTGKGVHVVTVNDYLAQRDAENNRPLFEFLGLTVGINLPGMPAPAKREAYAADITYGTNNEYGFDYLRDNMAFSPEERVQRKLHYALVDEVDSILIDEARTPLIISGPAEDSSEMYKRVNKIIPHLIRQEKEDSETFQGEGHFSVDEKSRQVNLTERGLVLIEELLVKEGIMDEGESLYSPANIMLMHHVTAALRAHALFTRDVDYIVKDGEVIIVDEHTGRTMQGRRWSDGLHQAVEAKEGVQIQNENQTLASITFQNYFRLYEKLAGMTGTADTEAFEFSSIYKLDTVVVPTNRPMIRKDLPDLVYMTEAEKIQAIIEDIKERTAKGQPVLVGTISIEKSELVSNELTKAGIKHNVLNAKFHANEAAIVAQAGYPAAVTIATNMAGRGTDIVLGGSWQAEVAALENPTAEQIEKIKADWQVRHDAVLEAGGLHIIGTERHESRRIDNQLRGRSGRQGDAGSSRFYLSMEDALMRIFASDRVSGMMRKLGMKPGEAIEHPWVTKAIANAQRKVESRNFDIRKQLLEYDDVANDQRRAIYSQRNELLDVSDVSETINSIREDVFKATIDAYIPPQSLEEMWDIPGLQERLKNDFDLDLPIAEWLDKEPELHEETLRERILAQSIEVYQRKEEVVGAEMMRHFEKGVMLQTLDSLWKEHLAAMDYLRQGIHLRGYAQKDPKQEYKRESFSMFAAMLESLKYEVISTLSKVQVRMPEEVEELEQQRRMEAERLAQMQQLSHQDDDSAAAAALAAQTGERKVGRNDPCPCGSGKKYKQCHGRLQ
SMILES,Percent Effect [1] [%],Percent Effect [2] [%],Percent Effect [3] [%],Percent Effect [4] [%],Percent Effect [5] [%],Percent Effect (Trypanosoma cruzi) [%],Percent Effect [6] [%],Percent Effect [7] [%],Percent Effect (Homo sapiens) [%],Percent Effect [8] [%],Percent Effect [9] [%],Percent Effect [10] [%],Percent Effect [11] [%]
NCC1(c2cccc(Br)c2)CCOCC1,-5.22,2.7,5.62,-4.06,-6.14,-2.93,-22.5,8.2,2.44,-23.5,8.91,-6.1,-2.29
c1ccc(CN2C[C@@H]3CCCO[C@@H]3[C@H](Nc3ccccn3)C2)nc1,-6.38,5.41,3.79,-2.17,3.76,0.88,3.23,8.15,-12.7,8.28,6.45,16.1,-2.77
Cc1ccccc1CC(C)NCc1c(C)nn(C)c1N1CCOCC1 (centres undefined),-3.17,-1.39,-4.34,-1.27,-1.05,5.93,-2.21,2.46,-20.6,16.3,3.16,2.56,102
Cc1cnc(N2CCCC3(CCCN(C)C3)C2)nc1 (centres undefined),-4.89,0,-0.912,0.0306,4.33,3.37,-6.79,8.82,-22.4,7.25,-2.08,8.64,-5.6
Cc1noc(C)c1CN1CC[C@@H]2O[C@@H](COCC(C)C)CC[C@@H]21,-2.23,0,-1.08,1.3,5.58,-1.16,-49.3,2.22,8.8,2.31,2.08,2.5,1.48
O=C(c1ccsc1)N1CCN2C[C@H](OCc3cccnc3)C[C@H]2C1,-4.24,10.7,-1.78,8.09,-1.36,-4.53,3.96,11.5,8.09,1.7,1.06,-8.97,-3.5
O=C(Cc1ccc(O)c(Cl)c1)N1CCN(CC2CC2)[C@@H]2CS(=O)(=O)C[C@@H]21,-7.75,-1.39,4.65,-2.21,15.8,-1.46,0,7.54,-5.81,-19.1,-2.1,-2.56,-1.95
Cc1cc(N2CCN3CCCCC3C2)n2nc(C)c(C)c2n1 (centres undefined),-1.84,6.94,-12.4,-4.39,-5.54,-2.43,-0.442,14.7,-15.5,4.77,4.21,10.3,-3.52
Cc1ncsc1CN1CC[C@H]2C[C@H](c3ccncn3)O[C@@H]2C1,1.18,10.4,1.35,2.98,-6.01,-9.57,0.645,9.4,24.2,0.203,1.06,6.41,-5.8
CS(=O)(=O)N1CCC(C(=O)N2CCC3(CC2)OCCCO3)CC1,-4.7,20.8,3.34,-4.81,-12.3,5.23,3.23,12.2,14.4,-32.1,6.35,21.8,-10.8
Cc1cccc(CO[C@@H]2CC[C@H]3[C@H]2OCCN3Cc2ccsc2)n1,-6.22,21.3,0.204,-3.76,1.99,4.44,-38.9,13.3,20.3,-20.4,3.12,15,-6.6
O=C([C@H]1C[C@H]2OCC[C@H]2N(Cc2cccnc2)C1)N1CCCO1,-1.59,10.8,5.55,3.09,-7.38,-0.489,20.1,27.7,14.1,-7.24,13,15.4,3.21
c1cncc(OC[C@@H]2CCC[C@@]23CNCCO3)c1,-5.75,8.11,1.15,89.4,-7.32,-6.75,-3.5,13.1,9.54,-12.4,-3.24,0,-2.43
Cc1noc([C@@H]2C[C@H]3CN(Cc4cc(C)on4)C[C@H]3O2)n1,-0.923,10.4,2.67,5.31,-5.26,-4.63,9.68,12.4,10.4,-9.84,3.17,6.41,-8.87
Cc1ccc(N2CCO[C@H]3CN(Cc4ccncc4)C[C@H]32)nn1,-2.06,2.7,2.28,3.63,-2.84,-2.83,1.59,19.6,4.04,-5.64,8.65,10.3,-5.13
c1ccc(CO[C@@H]2CO[C@@]3(CCN(Cc4ccccn4)C3)C2)nc1,-5.26,6.67,0.581,5.55,4.84,-1.18,4.75,6.84,-42,-15.8,5.29,5.13,-3.05
O=C(N[C@H]1CN[C@H]2CCCO[C@H]21)c1ccno1,-2.91,2.74,0.661,-1.51,4.01,4.76,-2.4,6.76,-9.47,2.67,4.17,6.17,2.08
c1cnc(NC[C@@H]2CCC[C@@H]3CN(Cc4cc[nH]n4)C[C@@H]32)nc1,-1.01,10.8,-0.521,-5.7,-5.33,5.66,4.17,7.69,6.51,-15,10.9,15.8,-6.02
